Results filed as inconclusive are left out. Active and inactive are the calls of the source. Rule for the calls, unless noted: active = hit-call score of the fitted dose curve at least 0.9, where 1 is the maximum; inactive = score below 0.9.
Legend:
[1] = biological target: human RAR-related Orphan Receptor gamma (RORg), RORC (gene 6097) (UniProt P51449); test: ATG_RORg_TRANS: Attagene TRANS-FACTORIAL HepG2 Assay for human RAR-related Orphan Receptor gamma (RORg) (AID 2283011; active = hit-call score of the fitted dose curve at least 0.9, where 1 is the maximum)
Method in brief: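 HepG2 cells transiently transfected with GAL4-UAS reporter units and chimeric RORg-Gal4 construct; after 24 h chemical exposure, reporter mRNA measured by RT-PCR with fluorescent capillary electrophoresis, gain of signal fitted against DMSO.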

[2] = biological target: Retinoic acid receptor RXR-alpha (Homo sapiens) (UniProt P19793); test: ATG_RXRa_TRANS: Attagene TRANS-FACTORIAL HepG2 Assay for human Retinoid X Receptor alpha (RXRa) (AID 2283012; active = hit-call score of the fitted dose curve at least 0.9, where 1 is the maximum)
Method in brief: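 HepG2 cells transiently transfected with GAL4-UAS reporter units and chimeric RXRa-Gal4 protein, treated 24 h. Reporter mRNA measured by RT-PCR, fluorescent labelling, HpaI digestion and capillary electrophoresis. Induction fitted against DMSO.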

[3] = biological target: human Retinoid X Receptor beta (RXRb), RXRB (gene 6257) (UniProt P28702); test: ATG_RXRb_TRANS: Attagene TRANS-FACTORIAL HepG2 Assay for human Retinoid X Receptor beta (RXRb) (AID 2283013; active = hit-call score of the fitted dose curve at least 0.9, where 1 is the maximum)
Method in brief: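 HepG2 cells were transiently transfected with multiplexed GAL4-UAS reporters and a chimeric RXRb-Gal4 construct, then exposed for 24 h. Reporter mRNA was quantified by RT-PCR, FAM labeling, HpaI digestion and capillary electrophoresis; gain of signal was scored against DMSO.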

[4] = biological target: human Thyroid Receptor alpha (THRa1), THRA (gene 7067) (UniProt P10827); test: ATG_THRa1_TRANS: Attagene TRANS-FACTORIAL HepG2 Assay for human Thyroid Receptor alpha (THRa1) (AID 2283014; active = hit-call score of the fitted dose curve at least 0.9, where 1 is the maximum)
Method in brief: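 HepG2 cells transiently transfected with chimeric NR-Gal4 and GAL4-UAS reporter units, dosed 24 h. Reporter mRNA quantified by RT-PCR, fluorescent labeling, HpaI digestion and capillary electrophoresis; gain-of-signal fit versus DMSO.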

[5] = read-out: E-selectin (Homo sapiens) (UniProt P16581); test: BSK_3C_Eselectin: BioMAP Diversity Plus: 3C Assay for Eselectin Biomarker Activity (AID 2283015); conditions: primary human endothelial cells (HUVEC); actives raise or lower the signal
Method in brief: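 Primary human umbilical vein endothelial cells (3C system), read 24 h after compound addition; E-selectin measured by ELISA. Bidirectional curve fitting against DMSO baseline; cytotoxicity by parallel SRB total-protein staining.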

[6] = read-out: Interleukin-1 alpha (IL1a), IL1A (gene 3552); test: BSK_BE3C_IL1a: BioMAP Diversity Plus: BE3C Assay for Interleukin-1 alpha (IL1a) Biomarker Activity (AID 2283016); conditions: primary human bronchial epithelial cells; actives raise or lower the signal
Method in brief: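 Human primary bronchial epithelial cells, 24 h chemical exposure; IL-1a quantified by ELISA, fitted bidirectionally against DMSO. Cytotoxicity assessed in parallel by SRB total-protein staining at the time of measurement.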

[7] = read-out: Monocyte Chemoattractant Protein-1 (MCP1), CCL2 (gene 6347); test: BSK_3C_MCP1: BioMAP Diversity Plus: 3C Assay for Monocyte Chemoattractant Protein-1 (MCP1) Biomarker Activity (AID 2283017); conditions: primary human endothelial cells (HUVEC); actives raise or lower the signal
Method in brief: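 Human umbilical vein endothelial cells (3C system) exposed to chemicals for 24 h; MCP-1 quantified by ELISA against the DMSO baseline with bidirectional fitting, and parallel SRB staining used to assess cytotoxicity.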

[8] = read-out: Monocyte Chemoattractant Protein-1 (MCP1), CCL2 (gene 6347); test: BSK_4H_MCP1: BioMAP Diversity Plus: 4H Assay for Monocyte Chemoattractant Protein-1 (MCP1) Biomarker Activity (AID 2283018); conditions: primary human endothelial cells (HUVEC); actives raise or lower the signal
Method in brief: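 Human umbilical vein endothelial cells (4H system) exposed to chemicals for 24 h in 96-well format. MCP-1 measured by ELISA; bidirectional fitting against DMSO, with SRB total-protein staining in parallel cultures for cytotoxicity.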

[9] = read-out: Human Leukocyte Antigen - DR isotype (HLADR), HLA-DRA (gene 3122); test: BSK_3C_HLADR: BioMAP Diversity Plus: 3C Assay for Human Leukocyte Antigen - DR isotype (HLADR) Biomarker Activity (AID 2283019); conditions: primary human endothelial cells (HUVEC); actives raise or lower the signal;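 for outcome: ELISA of cell-surface HLA-DR on HUVEC 24 h after dosing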
Method in brief: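 HUVEC monoculture, HLA-DR measured by ELISA 24 h after chemical dosing. Fitted bidirectionally against DMSO baseline; parallel SRB staining assessed cytotoxicity, with 3C proliferation read by SRB at 48 h.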

[10] = read-out: Interleukin-8 (IL8), CXCL8 (gene 3576); test: BSK_3C_IL8: BioMAP Diversity Plus: 3C Assay for Interleukin-8 (IL8) Biomarker Activity (AID 2283020); conditions: primary human endothelial cells (HUVEC); actives raise or lower the signal
Method in brief: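 Primary human umbilical vein endothelial cells were dosed for 24 h. IL-8 was quantified by ELISA and fitted bidirectionally against DMSO. Cytotoxicity was assessed in parallel cultures by SRB staining at 560 nm.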

[11] = read-out: Monokine induced gamma interferon (MIG), CXCL9 (gene 4283); test: BSK_3C_MIG: BioMAP Diversity Plus: 3C Assay for Monokine induced gamma interferon (MIG) Biomarker Activity (AID 2283021); conditions: primary human endothelial cells (HUVEC); actives raise or lower the signal
Method in brief: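 HUVEC primary endothelial cultures dosed with chemical; MIG quantified by ELISA at 24 h. Data fitted bidirectionally against DMSO control, with parallel SRB total-protein staining for cytotoxicity.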

[12] = BSK_3C_SRB: Viability Assessment in the BioMAP Diversity Plus: 3C Assay (AID 2283023); conditions: primary human endothelial cells (HUVEC);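 note: fitted both ways against DMSO so a hit may be signal rise or drop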
Method in brief: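 Human umbilical vein endothelial cells in the 3C system, treated 24 h. Total protein measured by 0.1% sulforhodamine B staining after 10% TCA fixation, read at 560 nm; bidirectional fit versus DMSO.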

[13] = read-out: Matrix Metallopeptidase 1 (MMP1), MMP1 (gene 4312); test: BSK_BE3C_MMP1: BioMAP Diversity Plus: BE3C Assay for Matrix Metallopeptidase 1 (MMP1) Biomarker Activity (AID 2283024); conditions: primary human bronchial epithelial cells; actives raise or lower the signal
Method in brief: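 Human primary bronchial epithelial cells (BE3C system) dosed for 24 h; MMP-1 quantified by ELISA. Bidirectional fit against DMSO; cytotoxicity tracked in parallel cultures by SRB total-protein staining.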

[14] = BSK_3C_Vis: BioMAP Diversity Plus: 3C Assay for Morphology Visualization (AID 2283025); conditions: primary human endothelial cells (HUVEC);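 note: fitted both ways so gain or loss versus DMSO counts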;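 for AC50: light microscopy image of cell morphology used as background control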
Method in brief: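 Human umbilical vein endothelial cell morphology was inspected by light microscopy 24 h after chemical dosing; scored bidirectionally relative to DMSO.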

[15] = read-out: Pselectin, SELP (gene 6403); test: BSK_4H_Pselectin: BioMAP Diversity Plus: 4H Assay for Pselectin Biomarker Activity (AID 2283026); conditions: primary human endothelial cells (HUVEC); actives raise or lower the signal
Method in brief: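 Primary human umbilical vein endothelial cells were treated 24 h, and cell-surface P-selectin was then quantified by ELISA. Bidirectional fit versus DMSO; cytotoxicity checked in parallel cultures by SRB total-protein staining.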

[16] = BSK_4H_SRB: Viability Assessment in the BioMAP Diversity Plus: 4H Assay (AID 2283027); conditions: primary human endothelial cells (HUVEC);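 note: cells exposed to compound for 24 h before staining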;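 for AC50: curves fitted both ways versus DMSO so AC50 may be loss or gain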
Method in brief: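 Human umbilical vein endothelial cells, 24 h after chemical dosing; total protein measured by 0.1% sulforhodamine B staining after 10% TCA fixation, read at 560 nm. Bidirectional fitting against DMSO.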

[17] = BSK_BE3C_SRB: Viability Assessment in the BioMAP Diversity Plus: BE3C Assay (AID 2283028); conditions: primary human bronchial epithelial cells;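 for AC50: fitted both ways so AC50 may mark signal gain or loss versus DMSO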
Method in brief: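 Human bronchial epithelial primary cells in confluent culture, 24 h after chemical dosing; total protein by 0.1% SRB staining after 10% TCA fixation, read at 560 nm. Bidirectional fitting versus DMSO baseline.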

[18] = biological target: human Vitamin D Receptor (VDR), VDR (gene 7421) (UniProt P11473); test: ATG_VDR_TRANS: Attagene TRANS-FACTORIAL HepG2 Assay for human Vitamin D Receptor (VDR) (AID 2283022; active = hit-call score of the fitted dose curve at least 0.9, where 1 is the maximum)
Method in brief: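 HepG2 cells were transiently transfected with GAL4-UAS reporter units and a chimeric VDR-Gal4 construct, then dosed for 24 hours. Reporter mRNA was quantified by RT-PCR, fluorescent labeling, HpaI digestion and capillary electrophoresis; gain of signal analysed vs DMSO.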

[19] = read-out: Thrombomodulin, THBD (gene 7056); test: BSK_3C_Thrombomodulin: BioMAP Diversity Plus: 3C Assay for Thrombomodulin Biomarker Activity (AID 2283029); conditions: primary human endothelial cells (HUVEC); actives raise or lower the signal
Method in brief: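 Human umbilical vein endothelial cells were exposed to chemicals for 24 h; cell-surface thrombomodulin quantified by ELISA, with bidirectional fitting against DMSO baseline.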

human Vitamin D Receptor (VDR), VDR (gene 7421), sequence (P11473 whole entry, looked up, the tested form may be a part): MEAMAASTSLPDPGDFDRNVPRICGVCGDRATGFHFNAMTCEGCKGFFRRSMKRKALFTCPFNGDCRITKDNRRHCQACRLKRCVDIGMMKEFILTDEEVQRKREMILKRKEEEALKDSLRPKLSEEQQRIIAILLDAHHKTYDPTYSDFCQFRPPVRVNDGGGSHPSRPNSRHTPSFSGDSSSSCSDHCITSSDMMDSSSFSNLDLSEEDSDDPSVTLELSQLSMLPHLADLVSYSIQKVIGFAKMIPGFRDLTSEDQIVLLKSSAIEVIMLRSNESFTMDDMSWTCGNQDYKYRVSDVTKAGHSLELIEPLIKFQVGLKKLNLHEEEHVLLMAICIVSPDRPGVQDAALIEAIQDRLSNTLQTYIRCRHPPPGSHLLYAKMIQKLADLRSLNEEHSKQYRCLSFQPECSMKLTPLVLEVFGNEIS
Retinoic acid receptor RXR-alpha (Homo sapiens), sequence (P19793 whole entry, looked up, the tested form may be a part): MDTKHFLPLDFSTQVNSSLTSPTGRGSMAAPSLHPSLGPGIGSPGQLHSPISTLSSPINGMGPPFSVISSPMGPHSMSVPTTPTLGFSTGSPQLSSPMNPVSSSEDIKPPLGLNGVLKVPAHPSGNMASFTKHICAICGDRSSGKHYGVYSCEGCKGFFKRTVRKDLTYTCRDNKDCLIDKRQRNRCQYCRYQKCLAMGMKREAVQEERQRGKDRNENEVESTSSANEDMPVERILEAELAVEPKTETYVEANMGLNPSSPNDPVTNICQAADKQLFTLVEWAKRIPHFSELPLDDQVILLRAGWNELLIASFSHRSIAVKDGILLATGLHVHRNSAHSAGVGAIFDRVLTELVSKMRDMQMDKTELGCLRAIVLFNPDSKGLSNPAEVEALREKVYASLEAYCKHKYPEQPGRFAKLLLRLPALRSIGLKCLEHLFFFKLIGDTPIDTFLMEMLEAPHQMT
human Retinoid X Receptor beta (RXRb), RXRB (gene 6257), sequence (P28702 whole entry, looked up, the tested form may be a part): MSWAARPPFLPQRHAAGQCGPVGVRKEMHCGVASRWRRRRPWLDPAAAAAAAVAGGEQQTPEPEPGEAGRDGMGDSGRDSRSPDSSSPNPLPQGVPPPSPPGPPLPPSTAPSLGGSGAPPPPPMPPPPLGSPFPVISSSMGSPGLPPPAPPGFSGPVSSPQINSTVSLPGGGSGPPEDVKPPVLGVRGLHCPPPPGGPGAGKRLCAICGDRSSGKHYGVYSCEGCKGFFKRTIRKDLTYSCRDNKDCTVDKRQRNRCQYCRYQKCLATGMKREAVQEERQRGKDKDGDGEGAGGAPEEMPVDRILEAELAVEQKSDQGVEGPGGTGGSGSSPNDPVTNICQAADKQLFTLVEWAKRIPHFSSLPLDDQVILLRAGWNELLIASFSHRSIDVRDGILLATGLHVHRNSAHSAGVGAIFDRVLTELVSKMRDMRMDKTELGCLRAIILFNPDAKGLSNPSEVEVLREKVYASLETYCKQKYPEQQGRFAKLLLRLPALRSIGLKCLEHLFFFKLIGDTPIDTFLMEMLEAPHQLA
human Thyroid Receptor alpha (THRa1), THRA (gene 7067), sequence (P10827 whole entry, looked up, the tested form may be a part): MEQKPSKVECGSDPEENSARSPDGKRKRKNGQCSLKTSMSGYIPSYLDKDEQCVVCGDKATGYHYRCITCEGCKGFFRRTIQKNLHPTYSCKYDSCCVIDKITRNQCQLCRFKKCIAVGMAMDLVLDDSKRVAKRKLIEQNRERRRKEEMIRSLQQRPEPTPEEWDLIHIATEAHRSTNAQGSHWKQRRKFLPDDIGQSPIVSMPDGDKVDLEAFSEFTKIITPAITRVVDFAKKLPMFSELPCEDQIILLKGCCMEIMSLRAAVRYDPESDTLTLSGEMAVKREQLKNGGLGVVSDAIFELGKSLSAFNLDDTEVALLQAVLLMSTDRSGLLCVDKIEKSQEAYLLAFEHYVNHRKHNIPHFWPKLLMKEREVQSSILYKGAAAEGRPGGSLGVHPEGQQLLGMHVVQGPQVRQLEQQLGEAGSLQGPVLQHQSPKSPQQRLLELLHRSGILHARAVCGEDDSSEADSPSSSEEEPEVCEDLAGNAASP
E-selectin (Homo sapiens), sequence (P16581 whole entry, looked up): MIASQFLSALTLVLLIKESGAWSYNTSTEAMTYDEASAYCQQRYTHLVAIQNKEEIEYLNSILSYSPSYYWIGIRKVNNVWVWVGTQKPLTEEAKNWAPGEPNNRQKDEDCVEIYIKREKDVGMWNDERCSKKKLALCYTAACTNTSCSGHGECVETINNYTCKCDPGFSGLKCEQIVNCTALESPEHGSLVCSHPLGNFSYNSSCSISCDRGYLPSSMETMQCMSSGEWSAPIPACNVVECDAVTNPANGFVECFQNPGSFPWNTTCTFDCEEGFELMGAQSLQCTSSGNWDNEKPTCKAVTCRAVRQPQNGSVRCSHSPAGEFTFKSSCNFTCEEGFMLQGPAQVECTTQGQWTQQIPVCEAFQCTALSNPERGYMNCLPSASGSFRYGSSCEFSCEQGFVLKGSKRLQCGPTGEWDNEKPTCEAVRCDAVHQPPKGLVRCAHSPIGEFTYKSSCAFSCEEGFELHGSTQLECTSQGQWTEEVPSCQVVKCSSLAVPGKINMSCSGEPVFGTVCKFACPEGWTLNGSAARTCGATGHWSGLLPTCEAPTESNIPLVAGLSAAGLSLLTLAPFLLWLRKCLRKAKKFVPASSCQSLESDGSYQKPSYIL
human RAR-related Orphan Receptor gamma (RORg), RORC (gene 6097), sequence (P51449 whole entry, looked up, the tested form may be a part): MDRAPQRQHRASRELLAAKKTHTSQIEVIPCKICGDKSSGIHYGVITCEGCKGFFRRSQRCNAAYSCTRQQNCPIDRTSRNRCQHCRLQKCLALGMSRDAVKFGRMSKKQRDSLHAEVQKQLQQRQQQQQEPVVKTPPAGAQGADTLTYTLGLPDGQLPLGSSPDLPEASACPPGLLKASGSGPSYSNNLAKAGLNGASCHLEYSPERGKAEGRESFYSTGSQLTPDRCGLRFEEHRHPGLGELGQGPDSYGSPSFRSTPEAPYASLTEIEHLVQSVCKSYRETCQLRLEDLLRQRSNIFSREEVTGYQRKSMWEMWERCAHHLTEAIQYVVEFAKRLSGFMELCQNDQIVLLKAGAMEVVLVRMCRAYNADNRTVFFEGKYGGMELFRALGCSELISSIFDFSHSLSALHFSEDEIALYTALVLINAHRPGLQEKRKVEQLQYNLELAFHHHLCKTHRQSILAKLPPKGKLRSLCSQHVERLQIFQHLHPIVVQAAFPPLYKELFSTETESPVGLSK

CCCCC(CC)COC(=O)c1ccccc1C(=O)OCC(CC)CCCC (configuration not stated)
outcome [1]: inactive
outcome [2]: inactive
outcome [3]: inactive
outcome [4]: inactive
outcome [5]: inactive
outcome [6]: inactive
outcome [7]: inactive
AC50 [8]: 14 µM (active)
AC50 [9]: 15.5 µM (active)
outcome [10]: inactive
outcome [11]: inactive
AC50 [12]: 10.5 µM (active)
outcome [13]: inactive
AC50 [14]: 39 µM (active)
AC50 [15]: 15.6 µM (active)
outcome [16]: inactive
AC50 [17]: 11 µM (active)

C=CCC1=C(C)[C@@H](OC(=O)[C@@H]2[C@@H](C=C(C)C)C2(C)C)CC1=O
outcome [2]: inactive
AC50 [5]: 31.2 µM (active)
outcome [6]: inactive
AC50 [7]: 32 µM (active)
AC50 [8]: 23.4 µM (active)
AC50 [9]: 34.4 µM (active)
AC50 [10]: 35.4 µM (active)
outcome [11]: inactive
outcome [18]: inactive
AC50 [12]: 25.8 µM (active)
outcome [13]: inactive
AC50 [14]: 13.7 µM (active)
AC50 [15]: 31.6 µM (active)
AC50 [16]: 30.2 µM (active)
AC50 [17]: 18.8 µM (active)

COP(=S)(OC)Oc1nc(Cl)c(Cl)cc1Cl
outcome [2]: inactive
outcome [3]: inactive
AC50 [5]: 35.2 µM (active)
outcome [6]: inactive
outcome [7]: inactive
outcome [8]: inactive
outcome [9]: inactive
outcome [10]: inactive
outcome [11]: inactive
AC50 [12]: 20 µM (active)
outcome [13]: inactive
AC50 [14]: 39 µM (active)
AC50 [15]: 20 µM (active)
outcome [16]: inactive
outcome [17]: inactive
outcome [19]: inactive

CCNc1nc(Cl)nc(NC(C)C)n1
outcome [1]: inactive
outcome [2]: inactive
outcome [3]: inactive
outcome [4]: inactive
outcome [5]: inactive
outcome [6]: inactive
outcome [7]: inactive
outcome [8]: inactive
outcome [9]: inactive
outcome [10]: inactive
outcome [11]: inactive
outcome [18]: inactive
outcome [12]: inactive
outcome [13]: inactive
outcome [14]: inactive
outcome [15]: inactive
outcome [16]: inactive
outcome [17]: inactive
outcome [19]: inactive

CC(C)(C)c1ccc(CSc2cnn(C(C)(C)C)c(=O)c2Cl)cc1
outcome [1]: inactive
outcome [2]: inactive
outcome [3]: inactive
AC50 [5]: 3.97 µM (active)
outcome [6]: inactive
AC50 [7]: 10.4 µM (active)
AC50 [8]: 0.221 µM (active)
AC50 [9]: 3.97 µM (active)
AC50 [10]: 7.27 µM (active)
outcome [11]: inactive
outcome [18]: inactive
AC50 [12]: 10.9 µM (active)
outcome [13]: inactive
AC50 [14]: 15.2 µM (active)
AC50 [15]: 11.1 µM (active)
AC50 [16]: 16.5 µM (active)
AC50 [17]: 7.9 µM (active)

CCOC(=O)C(Cl)Cc1cc(-n2nc(C)n(C(F)F)c2=O)c(F)cc1Cl (configuration not stated)
outcome [1]: inactive
outcome [2]: inactive
outcome [3]: inactive
outcome [4]: inactive
outcome [5]: inactive
outcome [6]: inactive
outcome [7]: inactive
outcome [8]: inactive
AC50 [9]: 9.55 µM (active)
outcome [10]: inactive
outcome [11]: inactive
outcome [18]: inactive
outcome [12]: inactive
outcome [13]: inactive
outcome [14]: inactive
outcome [15]: inactive
outcome [16]: inactive
outcome [17]: inactive
